Laboratory results reported in PubChem BioAssay (EPA / NIEHS).
The source made the active and inactive calls. Rule for the calls: active = hit-call score of the fitted dose curve at least 0.9, where 1 is the maximum; inactive = score below 0.9.

What was measured:
Conditions in all cases: mRNA level, 48 h; actives raise or lower the signal
[1] = read-out: Cytochrome P450 4A22 (Homo sapiens) (UniProt Q5TCH4); experiment: LTEA_HepaRG_CYP4A22: Life Technologies and Expression Analysis (LTEA) Assay for Cytochrome P450 4A22 (CYP4A22) using HepaRG (AID 2283495)
Method in brief: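 HepaRG, 48 h post-plating -> serum-free induction medium; dosed 48 h, duplicate, 8 conc. (100 uM top, half-log), 0.5% DMSO. Readout: CYP4A22 mRNA by qRT-PCR, ACTB/GAPDH/POLR2A normalization; gain/loss fit relative to DMSO.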

[2] = read-out: Glutathione S-Transferase (GSTA2), GSTA2 (gene 2939); experiment: LTEA_HepaRG_GSTA2: Life Technologies and Expression Analysis (LTEA) Assay for Glutathione S-Transferase (GSTA2) using HepaRG (AID 2283497)
Method in brief: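 qRT-PCR readout of GSTA2 transcript, normalized to three housekeeping genes, fitted bidirectionally against 0.5% DMSO baseline. Differentiated HepaRG cells received compound for 48 h at 8 concentrations (top 100 uM, half-log steps).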

[3] = read-out: Glutamate-cysteine ligase catalytic (GCLC), GCLC (gene 2729); experiment: LTEA_HepaRG_GCLC: Life Technologies and Expression Analysis (LTEA) Assay for Glutamate-cysteine ligase catalytic (GCLC) using HepaRG (AID 2283498)
Method in brief: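 HepaRG, 48 h exposure, 8-pt half-log series from 100 uM, 0.5% DMSO vehicle; TaqMan qRT-PCR for GCLC mRNA, housekeeping-normalized; bidirectional curve fit vs DMSO baseline.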

[4] = read-out: growth arrest and DNA damage 45 (GADD45G), GADD45G (gene 10912); experiment: LTEA_HepaRG_GADD45G: Life Technologies and Expression Analysis (LTEA) Assay for growth arrest and DNA damage 45 (GADD45G) using HepaRG (AID 2283499)
Method in brief: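 HepaRG, 48 h exposure, top 100 uM, half-log 8-point series, 0.5% DMSO vehicle, duplicates. Readout: GADD45G transcript by qRT-PCR (Fluidigm array), housekeeping-normalised (ACTB/GAPDH/POLR2A). Bidirectional curve fit vs DMSO baseline.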

[5] = read-out: Glutamate-cysteine ligase regulatory (GCLM), GCLM (gene 2730); experiment: LTEA_HepaRG_GCLM: Life Technologies and Expression Analysis (LTEA) Assay for Glutamate-cysteine ligase regulatory (GCLM) using HepaRG (AID 2283500)
Method in brief: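 HepaRG, 48 h dosing, 100 uM top, half-log x8, 0.5% DMSO vehicle. Readout: GCLM mRNA by TaqMan qRT-PCR, housekeeping-normalized (ACTB/GAPDH/POLR2A). Curves fit bidirectionally vs DMSO baseline.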

[6] = read-out: Glutathione S-transferase M3 (GSTM3), GSTM3 (gene 2947); experiment: LTEA_HepaRG_GSTM3: Life Technologies and Expression Analysis (LTEA) Assay for Glutathione S-transferase M3 (GSTM3) using HepaRG (AID 2283501)
Method in brief: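 qRT-PCR read-out of GSTM3 transcript, normalized to three housekeeping genes, from human HepaRG cells after 48 h chemical exposure. Eight-point half-log series, top 100 uM, 0.5% DMSO vehicle; gain or loss fitted relative to DMSO baseline.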

[7] = read-out: Heat shock 70 kDa protein 1 (HSPA1A), gene 3303; experiment: LTEA_HepaRG_HSPA1A: Life Technologies and Expression Analysis (LTEA) Assay for Heat shock 70 kDa protein 1 (HSPA1A) using HepaRG (AID 2283502)
Method in brief: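 HepaRG, 48 h exposure, 8-pt half-log CRC from 100 uM in 0.5% DMSO, duplicates. Readout: TaqMan qRT-PCR of HSPA1A mRNA, housekeeping-normalized (ACTB/GAPDH/POLR2A). Bidirectional fit vs 0.5% DMSO baseline.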

[8] = read-out: 3-Hydroxy-3-Methylglutaryl-CoA Synthase 2 (HMGCS2), HMGCS2 (gene 3158); experiment: LTEA_HepaRG_HMGCS2: Life Technologies and Expression Analysis (LTEA) Assay for 3-Hydroxy-3-Methylglutaryl-CoA Synthase 2 (HMGCS2) using HepaRG (AID 2283504)
Method in brief: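 qRT-PCR read-out of HMGCS2 transcript, normalised to three housekeeping genes, in HepaRG cells after 48 h chemical exposure. Eight-point curves from 100 uM, half-log dilutions, 0.5% DMSO vehicle; gain or loss fitted relative to DMSO baseline.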

HGF (gene 3082) = experiment: LTEA_HepaRG_HGF: Life Technologies and Expression Analysis (LTEA) Assay for Hepatocyte Growth Facto (HGF) using HepaRG (AID 2283505)
Method in brief: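 HepaRG, 48 h dosing, 8-pt half-log series from 100 uM in 0.5% DMSO, duplicates. Readout: TaqMan qRT-PCR of HGF mRNA, housekeeping-normalized; bidirectional curve fit vs DMSO baseline.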

[9] = read-out: Insulin Like Growth Factor 1 (IGF1), IGF1 (gene 3479); experiment: LTEA_HepaRG_IGF1: Life Technologies and Expression Analysis (LTEA) Assay for Insulin Like Growth Factor 1 (IGF1) using HepaRG (AID 2283506)
Method in brief: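 qRT-PCR readout of IGF1 mRNA, normalized to three housekeeping genes, after 48 h chemical exposure of HepaRG cells. Concentrations: 8-point half-log series, top 100 uM, 0.5% DMSO vehicle. Gain or loss fitted against DMSO baseline.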

[10] = read-out: Intercellular Adhesion Molecule 1 (ICAM1), ICAM1 (gene 3383); experiment: LTEA_HepaRG_ICAM1: Life Technologies and Expression Analysis (LTEA) Assay for Intercellular Adhesion Molecule 1 (ICAM1) using HepaRG (AID 2283507)
Method in brief: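 HepaRG, 48 h exposure, 8-pt half-log series from 100 uM, 0.5% DMSO vehicle, duplicates. Readout: TaqMan qRT-PCR mRNA, housekeeping-normalized (ACTB/GAPDH/POLR2A). Bidirectional curve fit vs DMSO baseline.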

[11] = read-out: Interleukin 6 (IL6), IL6 (gene 3569); experiment: LTEA_HepaRG_IL6: Life Technologies and Expression Analysis (LTEA) Assay for Interleukin 6 (IL6) using HepaRG (AID 2283509)
Method in brief: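 qRT-PCR read-out of IL6 transcript, normalized to three housekeeping genes, after 48 h chemical exposure of HepaRG cells; 8-point half-log series, top 100 uM, 0.5% DMSO vehicle. Bidirectional curve fitting against DMSO baseline.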

[12] = read-out: Interleukin 6 Receptor (IL6R), IL6R (gene 3570); experiment: LTEA_HepaRG_IL6R: Life Technologies and Expression Analysis (LTEA) Assay for Interleukin 6 Receptor (IL6R) using HepaRG (AID 2283510);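 for AC50: differentiated human HepaRG liver cells in serum-free induction medium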
Method in brief: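 HepaRG, 48 h exposure, 8-pt half-log series, top 100 uM, 0.5% DMSO vehicle, duplicates. Read-out: TaqMan qRT-PCR of IL6R transcript, housekeeping-gene normalized. Gain or loss fitted relative to DMSO baseline.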

[13] = read-out: Potassium channel subfamily K member 1 (KCNK1), KCNK1 (gene 3775); experiment: LTEA_HepaRG_KCNK1: Life Technologies and Expression Analysis (LTEA) Assay for Potassium channel subfamily K member 1 (KCNK1) using HepaRG (AID 2283511)
Method in brief: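 HepaRG, 48 h exposure, 8-pt half-log series top 100 uM, 0.5% DMSO vehicle, duplicates. Readout: KCNK1 transcript by qRT-PCR (Fluidigm array), housekeeping-normalized; bidirectional curve fit relative to DMSO baseline.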

[14] = read-out: Keratin 19 (KRT19), KRT19 (gene 3880); experiment: LTEA_HepaRG_KRT19: Life Technologies and Expression Analysis (LTEA) Assay for Keratin 19 (KRT19) using HepaRG (AID 2283512)
Method in brief: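 HepaRG, 48 h chemical exposure, 8-pt half-log CRC from 100 uM, 0.5% DMSO vehicle, duplicates. Readout: TaqMan qRT-PCR of KRT19 mRNA, housekeeping-normalized (ACTB/GAPDH/POLR2A). Bidirectional fit vs DMSO baseline.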

[15] = read-out: JUN Transcription Factor, JUN (gene 3725); experiment: LTEA_HepaRG_JUN: Life Technologies and Expression Analysis (LTEA) Assay for JUN Transcription Factor using HepaRG (AID 2283513)
Method in brief: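 HepaRG, 48 h exposure, 8-pt half-log series top 100 uM, 0.5% DMSO, duplicate. JUN mRNA by qRT-PCR (Fluidigm), housekeeping-normalized (ACTB/GAPDH/POLR2A); bidirectional curve fit vs DMSO baseline.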

[16] = read-out: Lipase C (LIPC), LIPC (gene 3990); experiment: LTEA_HepaRG_LIPC: Life Technologies and Expression Analysis (LTEA) Assay for Lipase C (LIPC) using HepaRG (AID 2283514)
Method in brief: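 HepaRG, 48 h exposure, 8-pt half-log series from 100 uM in 0.5% DMSO, duplicates. Readout: LIPC mRNA by Fluidigm qRT-PCR, housekeeping-normalized (ACTB/GAPDH/POLR2A). Gain or loss fitted bidirectionally against DMSO baseline.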

[17] = read-out: Cytochrome P450 7A1 (Homo sapiens) (UniProt P22680); experiment: LTEA_HepaRG_CYP7A1: Life Technologies and Expression Analysis (LTEA) Assay for Cytochrome P450 7A1 (CYP7A1) using HepaRG (AID 2283496)
Method in brief: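 Using 0.5% DMSO as vehicle and baseline, chemicals were tested in duplicate over an 8-point range from 100 uM on HepaRG cells for 48 h; qRT-PCR signals were normalised to ACTB, GAPDH and POLR2A.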

[18] = read-out: Hypoxia-inducible factor 1-alpha (Homo sapiens) (UniProt Q16665); experiment: LTEA_HepaRG_HIF1A: Life Technologies and Expression Analysis (LTEA) Assay for Hypoxia-inducible factor 1 (HIF1A) Trancription factor using HepaRG (AID 2283503)
Method in brief: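 Gain- or loss-of-signal HIF1A mRNA changes are fitted against a DMSO baseline. HepaRG cultures receive eight concentrations, highest 100 uM, for 48 h in serum-free induction medium with 0.5% DMSO.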

Measured: AC50

Hypoxia-inducible factor 1-alpha (Homo sapiens), sequence (Q16665 whole entry, looked up): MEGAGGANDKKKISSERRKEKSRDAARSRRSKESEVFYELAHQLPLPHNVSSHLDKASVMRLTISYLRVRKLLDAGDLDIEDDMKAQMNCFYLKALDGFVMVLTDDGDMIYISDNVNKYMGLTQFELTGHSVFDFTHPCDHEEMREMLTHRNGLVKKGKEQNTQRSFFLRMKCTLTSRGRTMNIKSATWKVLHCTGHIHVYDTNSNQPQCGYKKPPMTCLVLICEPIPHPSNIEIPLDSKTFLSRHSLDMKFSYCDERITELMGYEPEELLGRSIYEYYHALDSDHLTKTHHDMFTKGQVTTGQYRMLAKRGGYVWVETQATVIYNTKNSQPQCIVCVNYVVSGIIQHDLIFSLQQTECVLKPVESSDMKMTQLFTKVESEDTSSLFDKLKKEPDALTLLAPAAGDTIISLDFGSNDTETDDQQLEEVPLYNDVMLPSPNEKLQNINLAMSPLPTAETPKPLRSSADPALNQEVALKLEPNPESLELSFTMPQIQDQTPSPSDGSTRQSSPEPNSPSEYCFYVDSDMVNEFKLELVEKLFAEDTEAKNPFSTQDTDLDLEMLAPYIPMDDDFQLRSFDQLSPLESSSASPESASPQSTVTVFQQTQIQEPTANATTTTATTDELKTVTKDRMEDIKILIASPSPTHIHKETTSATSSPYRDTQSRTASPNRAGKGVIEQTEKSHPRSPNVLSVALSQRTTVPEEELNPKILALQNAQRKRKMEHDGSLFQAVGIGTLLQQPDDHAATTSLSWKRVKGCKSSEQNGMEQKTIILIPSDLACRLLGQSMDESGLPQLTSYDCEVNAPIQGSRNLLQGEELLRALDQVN

COC(=O)c1ccc(I)cc1S(=O)(=O)NC(=O)Nc1nc(C)nc(OC)n1
not listed: [17] | [18]
inactive: all other assays above

N#CSCSc1nc2ccccc2s1
active: [1] 90.5 µM | [2] 86 µM | [9] 77.2 µM | [12] 84 µM
inactive: all other assays above

CCCOC(=O)c1ccc(C(=O)OCCC)nc1
inactive: all assays above

CCCCOC(=O)C(C)Oc1ccc(Oc2ccc(C(F)(F)F)cn2)cc1 (centres undefined)
inactive: all assays above
